PNC inhibitor – inhibitors of perinucleolar compartment assembly | PC3M PTB-GFP, PNC prevalence imaging, 16 h; active compounds read low | activity change (PNC), negative = inhibition, % at 10 µM | 140,000 tested, 3.1% active | AID 2417;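 active means readout at or below -70, meaning at least 70% loss of cells showing the perinucleolar compartment, a nuclear body marking cancer cells; inconclusive means readout between -30 and a set limit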;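 further: plate controls were DMSO wells for no effect and camptothecin positive control wells for full effect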
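PC3M cells stably expressing PTB-GFP, 750–1000 cells/well, treated 16 h at 37 °C with compound (23 nl of library stock), in duplicate. After paraformaldehyde fixation and Hoechst stain, imaged at 20x; PNC prevalence scored by image analysis.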
IMPase Li cell – membrane-permeable IMPase blocker, potentiated with lithium | CHO-M1 cells, IP1 TR-FRET (IP-One), carbachol + lithium | Potency, µM (top dose mostly 59.4 µM), without a hit: at the highest dose activity, negative = IMPase inhibition, actives largely listed as inhibitors | 210,000 tested, 0.35% active | AID 1457; active means well fitted inhibition curve with a large enough effect; inconclusive means small, poorly fitted or top-dose-only effect; inactive means no such curve, though single readings can be large or run the other way;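 further: IP1 builds up when IMPase is blocked and the TR-FRET signal falls; potency means the concentration at half of the fitted maximal effect; plate controls were basal vehicle for no effect and high inhibitor control for full effect; nearly all actives have a fitted effect of over 50% in size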
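Lithium-sensitised IP1 accumulation assay; M1-expressing CHO cells treated 30 min at 37C with compound. Competitive antibody detection by time-resolved FRET followed a 10 min room-temperature lysis step.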
HPGD block – HPGD (human) dehydrogenase inhibition; P15428; 150,000 tested, 4.3% active; purified HPGD, NADH fluorescence kinetic, PGE2 substrate; AID 894; Potency, µM, for inactives: at the highest dose activity change, negative = inhibition, hits mostly inhibitors; further: potency means the concentration at half of the fitted maximal effect
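NADH formation kinetics: reaction with 30 uM PGE2 and 1 mM NAD+ (final), 20 nM enzyme, Tris-HCl pH 8 with Tween 20, after 15 min compound preincubation at room temperature. Fluorescence change, last versus first of five reads.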
IMPase cell inh – cell-permeable inhibitors of inositol monophosphatase (IMPase); CHO-M1 cells, IP1 accumulation, HTRF TR-FRET ratio; AID 901; P97697; 120,000 tested, under 10 active; inhibition (IP1 accumulation), % at 46.1 µM; active means well fitted curve in the direction sought with a large enough effect in the signal ratio, not every such curve was filed as active; inconclusive means small, poorly fitted or top-dose-only effect, or a change in a side signal; inactive means no such curve, though single readings can be large or run the other way; the % refers to the signal ratio;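 further: cells stimulated with carbachol in lithium chloride buffer; plate controls were DMSO basal wells for no effect and reference inhibitor wells for full effect; higher means more IMPase inhibition seen as more IP1 and lower FRET ratio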
Target sequence (P97697 whole entry, looked up): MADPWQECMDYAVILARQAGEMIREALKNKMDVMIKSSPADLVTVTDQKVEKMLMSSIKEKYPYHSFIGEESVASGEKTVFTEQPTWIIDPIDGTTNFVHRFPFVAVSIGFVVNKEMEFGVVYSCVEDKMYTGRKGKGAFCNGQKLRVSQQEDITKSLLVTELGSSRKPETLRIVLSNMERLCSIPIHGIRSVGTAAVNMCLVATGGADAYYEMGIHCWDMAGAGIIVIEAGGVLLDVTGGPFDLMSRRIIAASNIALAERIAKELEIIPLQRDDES
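Elevated IP1 in lysates lowers TR-FRET signal (665/620 ratio and 620 channel reported). Cells were CHO-M1, given carbachol (50 uM as added) plus 50mM LiCl, pH 7.4, 30 min, 37C; compounds titrated up to 46 uM; AC50 by Hill equation.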
ALDH1A1 block – blocks purified human ALDH1A1 activity; Purified ALDH1A1, NADH fluorescence, propionaldehyde substrate; Potency, µM (titrated, usually from 75.3 µM), for inactives: at the highest dose activity, negative = inhibition, actives largely listed as inhibitors; 220,000 tested, 7.3% active; AID 1030;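 further: potency means the concentration at half of the fitted maximal effect; plate controls were no enzyme wells and a reference inhibitor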
Target sequence (P00352 whole entry, looked up): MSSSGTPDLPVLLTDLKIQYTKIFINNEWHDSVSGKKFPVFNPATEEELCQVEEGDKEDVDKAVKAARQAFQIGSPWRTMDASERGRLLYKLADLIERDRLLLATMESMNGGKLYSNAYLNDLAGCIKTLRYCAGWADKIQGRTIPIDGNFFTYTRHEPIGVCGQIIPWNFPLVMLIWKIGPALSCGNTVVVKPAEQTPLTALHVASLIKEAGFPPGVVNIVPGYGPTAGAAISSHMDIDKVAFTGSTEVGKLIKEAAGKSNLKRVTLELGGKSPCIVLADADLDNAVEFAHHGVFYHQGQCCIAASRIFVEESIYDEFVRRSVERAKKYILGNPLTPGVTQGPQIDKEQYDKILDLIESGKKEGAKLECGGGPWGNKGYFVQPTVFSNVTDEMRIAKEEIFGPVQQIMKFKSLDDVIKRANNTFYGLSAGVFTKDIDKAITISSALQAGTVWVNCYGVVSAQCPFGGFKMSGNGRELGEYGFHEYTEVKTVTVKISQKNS
Starred values were filed as active, the others as inactive; ? = inconclusive; . = not tested or not shown; [ ] = another dose, or the depositor's remark. The list is not random: actives were taken first. Their share in the collection is about 11%. Unless noted, the call rests on the fitted dose curve; in most records, active means well fitted inhibition curve with a large enough effect (not every such curve was filed as active); inconclusive means small, poorly fitted or top-dose-only effect, or another doubt; inactive means no such curve, though single readings can be large or run the other way. Unless noted, on the % scale 0 is the no-effect control and ±100 the full control effect.

SMILES | PNC inhibitor | IMPase Li cell | HPGD block | IMPase cell inh | ALDH1A1 block
COc1ccc(NC(=O)c2ccc(Cc3ccc(C)cc3)o2)cc1 | ? | 28% | ? | 8 | 25µM*
COC(=O)CN1C(=O)N/C(=C/c2ccc(OC)cc2)C1=O | . | 3% | . | . | ?
C/C(=N\Nc1cc(C)nc(-c2ccccc2O)n1)c1ccccc1 | . | -7% | . | . | 2%
O=[N+]([O-])c1ccc(/C=C/c2ccc3cccc([N+](=O)[O-])c3n2)cc1 | -9 | -1% | ? | . | 5%
C=CCN1C(=O)C(CC(C)C)NC1=S (configuration not stated) | . | 5% | -4% | . | 7%
NC(=O)N1CCC2(CC1)NC(=O)N(c1ccccc1)N2 | . | -10% | . | . | 3.5µM*
CC(=NCCN1CCNCC1)C1=C(O)CC(C)(C)CC1=O | ? | . | . | ? | 25µM*
Cc1cccc(NC(=S)N/C(=N/S(=O)(=O)c2ccccc2)c2ccccc2)c1 | -24 | 30%[38.3 µM] | ? | -7 | 22µM*
Cc1cccc(/C=C2\CCC(=C3SCCCS3)C2=O)c1 | 69 | 2%[38.3 µM] | -28% | 8 | 8.9µM*
Cc1ccc(SCCC(=O)N2CCOCC2)cc1 | ? | 22%[38.3 µM] | -6% | -1 | 8%
CC(C)(C)NC(=O)CN(C(=O)C(=O)Nc1ccc2c(c1)OCCO2)C(C)(C)C | . | 5% | . | . | 5%
C/C(Cl)=C\Cn1c(Nc2ccc(C)cc2)nc2c1c(=O)n(C)c(=O)n2C | -95* | 36%[38.3 µM] | -7% | 2 | ?
CCNS(=O)(=O)c1ccc(C)cc1 | . | -1% | -12% | . | 26%
O=C(Nc1ccc(O)cc1C(=O)O)c1ccc2c(c1)C(=O)N(Cc1ccco1)C2=O | ? | 19%[38.3 µM] | -13% | -6 | 5.6µM*
O=C1CNC(=O)/C1=C/c1ccc(O)cc1 | 121 | 20%[38.3 µM] | ? | 0 | 32µM*
COc1ccc(C(=O)n2nc(C)c(Br)c2C)cc1 | ? | -23%[38.3 µM] | -8% | 7 | 10µM*
O=C(O)/C=C\C(=O)N1Cc2cc3ccccc3nc2C1 | . | 0% | -10% | . | -10%[13.5 µM]
CCn1c2ccccc2c2cc(NC(=O)c3ccc(Br)o3)ccc21 | ? | 21%[38.3 µM] | 4.5µM* | 4 | 2.2µM*
COc1ccc(C(C)=O)cc1COC(=O)c1cc(C)nc2ccccc12 | . | 14% | . | . | 8.9µM*
O=C(NCc1ccco1)c1ccc(N2CCCC2=O)cc1 | 18 | -6%[38.3 µM] | 25µM* | -1 | -5%
Cc1cc(C)cc(Oc2c(C(F)(F)F)oc3c(CN4CCCC(C)C4)c(O)ccc3c2=O)c1 (configuration not stated) | . | . | . | -3 | .
Cc1ccc(C(=O)CSC2=C(C#N)C(c3ccco3)C3=C(CC(C)(C)CC3=O)N2)cc1 (configuration not stated) | -4 | 11%[38.3 µM] | -10% | -4 | 13µM*
O=C(COc1ccc2ccccc2c1)NCCNC(=O)COc1ccc2ccccc2c1 | 15 | 13µM* | -12% | ? | -3%
O=c1nc(SCc2cccc(C(F)(F)F)c2)nc2ccccn12 | . | -1% | . | . | 7%
CC(=O)c1c(C)nc(-c2ccccc2)n1O | 3 | -8%[38.3 µM] | -13% | 5 | 9%
SMILES | PNC inhibitor | IMPase Li cell | HPGD block | IMPase cell inh | ALDH1A1 block
Cc1cccc(-c2nnc(SCC#N)n2C)c1 | . | -1% | . | . | 15%
Cc1ccc(-c2noc(CN3CCOCC3)n2)cc1 | 7 | -29%[38.3 µM] | -7% | 7 | -1%
COc1ccc(CCNc2oc(-c3ccc(C)cc3)nc2C#N)cc1OC | -108* | 25%[38.3 µM] | ? | 4 | ?
CC(=O)Oc1cc(OC(C)=O)c2c(=O)cc(-c3ccc(OC(C)=O)c(OC(C)=O)c3)oc2c1 | . | 20% | -17% | 7 | -8%
CC(C)NC(=O)c1onc(CSc2ccc(F)cc2)c1C(=O)O | 55 | -5%[38.3 µM] | 40µM* | 2 | ?
CCN(C(=O)c1cc2cc3ccc(C)cc3nc2o1)c1ccc(OC)cc1 | -13 | 10% | -18% | 8 | ?
CCOC(=O)c1nn(-c2cccc(OC)c2)c2nc(CC)c(C#N)c(=O)n12 | -109* | -6% | -17% | . | ?
COC(=O)CSc1nc2c(c(-c3ccc(O)cc3)c1C#N)CCCC2 | . | -3% | . | . | ?
O=c1n(-c2ccccc2)c(=O)n2n1CCC2 | -17 | -6%[38.3 µM] | 1% | 2 | 2%
CCOC(=O)c1sc(NC(=O)COC(=O)CNC(=O)c2ccco2)c(C(=O)OCC)c1C | ? | 18% | -26% | . | 28µM*
CCCc1c(C)nc2ccc(OC)cc2c1SCCC(=O)O | ? | -8% | ? | . | -3%
CN(C)C(=O)CSc1nnc2sc3ccccc3n12 | 2 | 4%[38.3 µM] | -11% | 1 | -7%
O=C(CNC1CC1)Nc1cc(C(F)(F)F)ccc1Cl | . | . | . | . | -11%
CCOC(=O)c1cc(-c2cc3ccccc3o2)nc2c1c(=O)[nH]c(=O)n2CCOC | 31 | 10µM* | ? | -9 | ?
CCN(C(=O)COC(=O)CNC(=O)c1ccc(C)c(C)c1)C1CCS(=O)(=O)C1 (configuration not stated) | -121* | -9% | -12% | . | 25µM*
O=[N+]([O-])c1ccccc1/C=N/N1CCN(c2ccccn2)CC1 | -7 | 16%[38.3 µM] | -5% | 7 | -3%
O=C(CSc1nnc2scc(-c3ccc(Cl)cc3)n12)Nc1ccccc1F | . | . | . | 9 | .
O=C1[C@H]2[C@@H](C(=O)N1c1cccc3ccccc13)C1(C(=O)c3ccccc3C1=O)N1CCC[C@@H]21 | ? | 0%[38.3 µM] | -13% | 7 | 11µM*
CCCCSCCCNC(=O)Nc1ccc(C)c(C)c1 | . | 4% | . | . | ?
CC1(C)Cc2c(c(-c3ccco3)nc3n[nH]c(N)c23)CO1 | -9 | -11%[38.3 µM] | ? | ? | 25µM*
COCCN1CN(S(=O)(=O)c2ccccc2)c2nc3ccccc3nc21 | -117* | 13%[38.3 µM] | ? | -1 | 14%
C/C(CCN1CCc2nc(-c3ccccc3)c(-c3ccccc3)cc2C1)=N\OC[C@@H](O)COCc1ccco1 | . | . | . | . | 3%[13.5 µM]
CN(c1ccccc1)S(=O)(=O)c1cccc(C(=O)OCC(=O)NCCCN2CCCC2=O)c1 | . | 5% | . | . | 10%
CCN(CCCNC(=O)C1CCN(S(=O)(=O)c2cnc[nH]2)CC1)c1cccc(C)c1 | -23 | . | . | 6 | ?
CCCCn1c(SCC(=O)N2CCC(C)CC2)nc2cc(S(N)(=O)=O)ccc21 | ? | -2%[38.3 µM] | 28µM* | 12 | 8%
COc1ccc2nc3sc(C(=O)NCc4cccs4)c(N)c3cc2c1 | 36 | ? | ? | ? | 4µM*
Cc1nnc(NC(=O)CSc2cn(CCNC(=O)c3ccccc3)c3ccccc23)s1 | ? | 0% | -1% | 3 | 1.6µM*
O=C(Nc1cccc(F)c1)N1CCCC2(CCN(S(=O)(=O)c3ccccc3)CC2)C1 | . | 14% | -4% | . | -13%
Cc1noc(C)c1COC(=O)c1cnc(Cl)c(Cl)c1 | . | 6% | . | . | 0.56µM*

Screening results from PubChem BioAssay.
